# According to PubChem BioAssay AID602340 (Broad Institute, 2012):
# Among all 330,000 compounds or so, about 2,600 (0.79%) were called active. The entries come from a sample that favours actives as a whole. Values without a mark were called inactive.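 How the source made its calls: active means mean ATP rescue above about 67%, or every replicate alone reaching that limit (limit read from the data, passing the limit was not always enough); inconclusive means no clear call, values can overlap the other calls; inactive means mean under the limit and some replicate under it.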
# Experiment: suppressors of statin myotoxicity in C2C12 myotubes, primary screen, cell-based, single point, plate reader (AID 602340);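 further: myotubes were challenged with 10 µM simvastatin during compound exposure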
# Conditions: C2C12 myotubes + simvastatin, ATP luminescence, 48 h; at 7.49 µM; active compounds read high; scaled: DMSO 0, geranylgeraniol control 100
row,SMILES,rescue of ATP level
1,CN(C)CCCNC(=O)C[C@H]1C=C[C@@H](NC(=O)Cc2cccnc2)[C@H](CO)O1,-16.4%
2,Cc1ccc(-c2csc(-c3c[nH]c4ccccc34)n2)cc1,102% (active)
3,CC(OC(=O)c1ccc2noc(-c3ccccc3)c2c1)C(N)=O (stereo not drawn),20.5%
4,CCOc1ccc(NC(=O)CN(C)C(=O)Cc2sc(C)nc2-c2ccc(F)cc2)cc1OCC,8.47%
5,CC(C)(C)OC(=O)Nc1ccc([C@@H](NC(=O)OC(C)(C)C)C(=O)OC(C)(C)C)cc1,83.1% (active)
6,CC(=O)N(C)C[C@H]1Oc2cc(C#CC3CC3)ccc2S(=O)(=O)N([C@H](C)CO)C[C@@H]1C,9.57%
7,Cc1ccc(S(=O)(=O)N2[C@@H](c3ccccc3F)C(C(=O)O)=CC[C@H]2c2ccc(Cl)cc2)cc1,21.4%
8,O=C(N[C@H]1C=C[C@@H](CC(=O)N2CCCCC2)O[C@@H]1CO)c1ccc2c(c1)OCO2,-0.462%
9,Cc1nn(C)c(Oc2ccccc2)c1[N+](=O)[O-],72.4% (active)
10,C[C@H](CO)N1C[C@H](C)[C@@H](CN(C)C(=O)Nc2ccccc2)Oc2ccc(N(C)C)cc2C1=O,4.49%
11,Cc1cc(C)cc(NS(=O)(=O)Cc2ccccc2)c1,1.96%
12,COc1ccc(C2CC(=O)Nc3sc(=N)c4c(N)c(C#N)c(N)nc4c32)cc1OC (stereo not drawn),-2.72%
13,C[C@H](CO)N1C[C@H](C)[C@H](CN(C)C(=O)C2CCOCC2)Oc2ncc(-c3ccccc3)cc2C1=O,-10.6%
14,O=C(c1cccnc1)N1CC[C@@H]2[C@@H](CO)Nc3ccc(-c4ccccc4)cc3[C@@H]21,2.73%
15,C[C@H]1CN([C@@H](C)CO)S(=O)(=O)c2ccc(Br)cc2O[C@H]1CN(C)C(=O)C1CC1,4.28%
16,CCOC(=O)c1c(NC(=O)CSc2nnc(CN3CCOCC3)n2C)sc2c1CCCC2,-1.41%
17,OCCCNc1nc(-c2ccccc2)c2cc(Cl)ccc2n1,1.1%
18,CC(=O)Nc1ccc(C(=O)CSc2nc3ccc(C)cc3[nH]2)cc1,107% (active)
19,Cn1c(=O)[nH]c(=O)c2c1nc(N1CCN(C(c3ccccc3)c3ccccc3)CC1)n2CCO,41.4%
20,COCC(=O)Nc1ccc2c(c1)OC[C@H](C)N(C(=O)c1cnccn1)C[C@@H](C)[C@H](OC)CN(C)C2=O,3.92%
21,CC(=O)NC[C@H]1[C@H](c2ccccc2)[C@@H](CO)N1C(=O)Cc1cccnc1,7.36%
22,CNC[C@H]1Oc2cc(-c3cccnc3)ccc2S(=O)(=O)N([C@@H](C)CO)C[C@H]1C,-14.4%

row,SMILES,rescue of ATP level
1,COc1ccc(C(O)c2nc(-c3ccc(OC)nc3)cs2)cc1 (stereo not drawn),4.92%
2,COc1cc(C2C(C(=O)c3sc(C)nc3C)=C(O)C(=O)N2CCN(C)C)cc(OC)c1OC (stereo not drawn),116% (active)
3,COc1ccc(NC(=O)CNC(=O)Cc2ccccc2)cc1OC,-3.67%
4,CCC(=O)Nc1ccc(C(=O)Nc2cc(C)on2)cc1,84.9% (active)
5,O=C(OCCOc1ccccc1F)c1cc(S(=O)(=O)N2CCOCC2)ccc1F,12.7%
6,Cc1nn(C)c(Oc2ccc(Cl)cc2)c1C=O,15.3%
7,C[C@H]1CN([C@@H](C)CO)S(=O)(=O)c2ccc(C#Cc3ccccc3F)cc2O[C@@H]1CN(C)C(=O)c1ccc2c(c1)OCO2,-14.8%
8,O=C(Nc1ccccc1F)N[C@@H]1CC[C@H](CCNC(=O)C2CC2)O[C@@H]1CO,3.31%
9,O=C(NCC[C@H]1CC[C@@H](NC(=O)C2CCCCC2)[C@@H](CO)O1)c1ccc(F)cc1,10.2%
10,CC(C)COC(=O)C1C2C=CC3(CN(C(C)c4ccc(Br)cc4)C(=O)C13)O2 (stereo not drawn),4.94%
11,C[C@@H]1CN([C@@H](C)CO)C(=O)c2cccc(NS(=O)(=O)c3cn(C)cn3)c2O[C@@H]1CN(C)Cc1ccc(Cl)c(Cl)c1,-13.1%
12,Cc1c(Cl)c([N+](=O)[O-])nn1Cc1ccc(C(=O)N/N=C\c2cc(Cl)ccc2O)o1,74.2% (active)
13,C=CCNC(=S)N/N=C/c1ccc(OCc2ccccc2)cc1,106% (active)
14,COc1ccc(S(=O)(=O)N/N=C\c2ccc(OC)c(COc3ccc(C)cc3[N+](=O)[O-])c2)cc1,99.4% (active)
15,COc1cc(/C=N/NC(=O)CNC(=O)c2ccncc2)ccc1OC(C)=O,-8.66%
16,O=C(N[C@H]1CC[C@@H](CCn2cc(Cc3ccccc3)nn2)O[C@H]1CO)c1cnccn1,-1.98%
17,COc1ccc(S(=O)(=O)Nc2cccc3c2O[C@@H](CN(C)C(=O)Nc2ccccc2)[C@@H](C)CN([C@H](C)CO)C3=O)cc1,-38.3%
18,COC(=O)C1=C(C)N(C)C(C)=C(C(=O)OC)C1c1cccc(Br)c1,89.2% (active)
19,COc1ccccc1-c1cn(CC[C@@H]2CC[C@@H](NC(=O)c3ccccc3F)[C@H](CO)O2)nn1,6.43%
20,CCCS(=O)(=O)N1CCCC(C(=O)N2CCN(c3ccccc3)CC2)C1 (stereo not drawn),103% (active)
21,C[C@H]1CN([C@@H](C)CO)C(=O)c2cccc(NC(=O)Nc3ccc(C(F)(F)F)cc3)c2O[C@@H]1CN(C)Cc1ccccc1,-12.1%
